Reference: PubChem BioAssay
Active and inactive are the calls of the source.

Experiments:
[1] = binders of probe aFSTL3 on microarray, primary screen, stem cell growth factor project, biochemical, small-molecule microarray, fluorescence 635/667 (AID 1064); details: higher = more signal;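 also: measures binding of the biotinylated anti-FSTL3 antibody to printed compounds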
[2] = binders from COS7 lysate, DM2A8 probe, primary screen, torsin A project, cell lysate, small-molecule microarray, fluorescence 635/667 (AID 1065); details: higher = more signal, COS7 lysate expressing mutant human TOR1A
[3] = binders of probe aFGF2 on microarray, primary screen, stem cell growth factor project, biochemical, small-molecule microarray, fluorescence 635/667 (AID 1067); details: higher = more signal;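 also: measures binding of biotinylated aFGF2 protein to printed compounds on slides; z-score merges feature fluorescence and signal-to-noise across triplicate slides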
[4] = binders of probe aFGF10 on microarray, primary screen, stem cell growth factor project, biochemical, small-molecule microarray, fluorescence 635/667 (AID 1071); details: higher = more signal;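 also: score merges 667 nm spot intensity and signal to noise from triplicate slides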
[5] = target: Neurogenic locus notch homolog protein 2 (Homo sapiens) (UniProt Q04721); assay: Notch2 binders on small-molecule microarrays, primary screen, biochemical, small-molecule microarray, 635 nm fluorescence, stem cell growth factors (AID 1073); details: Notch2 binding, higher = more signal
Neurogenic locus notch homolog protein 2 (Homo sapiens), sequence (Q04721 whole entry, looked up, canonical isoform): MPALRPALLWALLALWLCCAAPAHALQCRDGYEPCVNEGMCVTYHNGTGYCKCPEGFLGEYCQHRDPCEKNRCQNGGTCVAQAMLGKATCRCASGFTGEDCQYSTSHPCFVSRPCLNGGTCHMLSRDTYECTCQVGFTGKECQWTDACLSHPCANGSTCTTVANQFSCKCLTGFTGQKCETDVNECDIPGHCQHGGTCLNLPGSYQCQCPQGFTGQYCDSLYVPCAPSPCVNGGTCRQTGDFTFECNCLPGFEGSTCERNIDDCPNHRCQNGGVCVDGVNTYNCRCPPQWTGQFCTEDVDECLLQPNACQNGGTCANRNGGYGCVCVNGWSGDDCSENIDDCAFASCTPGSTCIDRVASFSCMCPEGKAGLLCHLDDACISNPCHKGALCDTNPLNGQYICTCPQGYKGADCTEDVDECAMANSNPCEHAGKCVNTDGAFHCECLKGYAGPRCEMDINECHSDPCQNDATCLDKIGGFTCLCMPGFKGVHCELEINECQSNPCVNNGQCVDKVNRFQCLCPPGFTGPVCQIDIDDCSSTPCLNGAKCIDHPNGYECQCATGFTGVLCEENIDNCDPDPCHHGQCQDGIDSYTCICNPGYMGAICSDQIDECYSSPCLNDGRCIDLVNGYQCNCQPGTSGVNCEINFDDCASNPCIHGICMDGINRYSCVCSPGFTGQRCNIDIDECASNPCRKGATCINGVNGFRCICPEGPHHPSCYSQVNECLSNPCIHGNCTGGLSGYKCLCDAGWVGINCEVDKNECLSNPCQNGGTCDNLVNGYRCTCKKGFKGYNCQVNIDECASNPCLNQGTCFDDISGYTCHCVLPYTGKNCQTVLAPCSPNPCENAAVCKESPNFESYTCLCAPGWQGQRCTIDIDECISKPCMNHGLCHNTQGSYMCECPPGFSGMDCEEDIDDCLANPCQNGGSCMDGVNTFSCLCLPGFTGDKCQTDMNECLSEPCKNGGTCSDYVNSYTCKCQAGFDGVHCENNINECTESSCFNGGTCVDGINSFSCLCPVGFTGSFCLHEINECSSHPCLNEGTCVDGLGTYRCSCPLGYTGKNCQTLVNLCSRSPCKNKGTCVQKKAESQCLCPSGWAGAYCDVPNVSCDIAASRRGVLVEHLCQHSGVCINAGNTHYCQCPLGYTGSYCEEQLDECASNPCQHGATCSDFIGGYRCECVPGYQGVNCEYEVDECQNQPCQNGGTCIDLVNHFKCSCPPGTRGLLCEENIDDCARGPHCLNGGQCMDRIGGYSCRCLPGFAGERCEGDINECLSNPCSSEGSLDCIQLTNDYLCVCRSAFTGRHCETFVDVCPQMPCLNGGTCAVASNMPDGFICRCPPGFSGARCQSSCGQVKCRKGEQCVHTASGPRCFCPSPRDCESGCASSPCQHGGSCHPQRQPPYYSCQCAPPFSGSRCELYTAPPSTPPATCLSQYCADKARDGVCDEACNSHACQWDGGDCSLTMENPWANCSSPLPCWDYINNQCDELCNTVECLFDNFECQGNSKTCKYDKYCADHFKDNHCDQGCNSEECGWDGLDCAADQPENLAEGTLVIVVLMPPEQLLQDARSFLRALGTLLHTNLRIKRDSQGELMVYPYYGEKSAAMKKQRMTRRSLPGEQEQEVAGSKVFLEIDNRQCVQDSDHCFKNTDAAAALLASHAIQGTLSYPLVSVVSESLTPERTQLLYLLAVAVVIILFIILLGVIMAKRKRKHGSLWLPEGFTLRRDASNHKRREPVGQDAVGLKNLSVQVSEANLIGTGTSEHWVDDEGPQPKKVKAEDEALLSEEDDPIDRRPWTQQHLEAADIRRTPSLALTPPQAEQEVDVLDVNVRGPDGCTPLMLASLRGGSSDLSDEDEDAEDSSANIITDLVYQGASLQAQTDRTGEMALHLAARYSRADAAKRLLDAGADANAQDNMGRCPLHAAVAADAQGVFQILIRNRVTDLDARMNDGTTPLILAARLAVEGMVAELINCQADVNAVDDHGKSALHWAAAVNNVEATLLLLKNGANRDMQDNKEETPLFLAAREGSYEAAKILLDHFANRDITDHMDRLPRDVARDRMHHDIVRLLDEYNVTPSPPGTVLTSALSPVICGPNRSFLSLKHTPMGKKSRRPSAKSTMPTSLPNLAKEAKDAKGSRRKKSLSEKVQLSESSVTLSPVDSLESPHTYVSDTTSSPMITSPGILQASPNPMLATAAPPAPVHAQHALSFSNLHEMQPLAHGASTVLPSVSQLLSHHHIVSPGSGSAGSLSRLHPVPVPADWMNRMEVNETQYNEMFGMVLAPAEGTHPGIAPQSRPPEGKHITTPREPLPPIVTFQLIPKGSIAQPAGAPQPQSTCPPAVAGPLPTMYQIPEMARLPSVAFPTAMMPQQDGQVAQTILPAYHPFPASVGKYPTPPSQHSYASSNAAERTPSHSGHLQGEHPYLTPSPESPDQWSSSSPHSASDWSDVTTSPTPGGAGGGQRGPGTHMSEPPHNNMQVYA

[6] = target: Pro-neuregulin-1, membrane-bound isoform (Homo sapiens) (UniProt Q02297); assay: NRG1 binders on small-molecule microarrays, primary screen, psychiatric disease protein project, biochemical, small-molecule microarray, fluorescence 635/667 (AID 1075); details: NRG1 binding, 635 nm fluorescence, higher = more signal;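 also: score combines 667 nm spot fluorescence with signal to noise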
[7] = test system: Neuregulin-1 EGF-like domain; assay: binders of neuregulin-1 EGF-like domain, primary screen, biochemical, small-molecule microarray, 635 nm fluorescence (AID 1081); details: small-molecule microarray binding, higher = more signal;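 also: binding of the protein to compounds printed on small-molecule microarray slides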
[8] = FRG1 promoter luciferase signal modulators, primary screen, FRG1 inhibition for FSHD, cell-based, C2C12 myotubes, firefly/Renilla luciferase, luminescence (AID 1084); details: higher = more signal, called active from +8 up or from −8 down
[9] = binders of probe aFST on microarray, primary screen, stem cell growth factor project, biochemical, small-molecule microarray, fluorescence 635/667 (AID 1086); details: higher = more signal;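 also: score merges 667 nm fluorescence with signal-to-noise of each printed compound spot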
[10] = binders of probe aHhip on microarray, primary screen, stem cell growth factor project, biochemical, small-molecule microarray, fluorescence 635/667 (AID 1087); details: higher = more signal;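 also: score merges spot fluorescence at 667nm with spot signal to noise ratio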
[11] = test system: PRMT1 (protein arginine N-methyltransferase 1); assay: PRMT1 binders on small-molecule microarrays, primary screen, biochemical, small-molecule microarray, 635 nm fluorescence (AID 1088); details: small-molecule microarray binding, higher = more signal;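 also: binding of Prmt1 protein to compounds spotted on small-molecule microarray slides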
[12] = yeast growth modulation, basal conditions, primary screen, YJM789 clinical isolate, OD600, 24 h (AID 1089);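 also: growth of clinical yeast isolate S. cerevisiae YJM 789 seeded 1000 cells per well; test concentration not given here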; details: S. cerevisiae YJM789 growth, higher = more signal, called active from +8 up or from −8 down
[13] = fission yeast growth modulation, primary screen, strain 972, OD600, 24 h, no modulator (AID 1090);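 also: basal condition with compound alone and no growth modifier present; test concentration not given here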; details: S. pombe 972 growth, higher = more signal, called active from +8 up or from −8 down
[14] = S. cerevisiae growth modulation with rapamycin, primary screen, strain BY4716, OD600, 96 h (AID 1091); details: higher = more signal, called active from +8 up or from −8 down; also: test concentration not given here
[15] = target: Torsin-1A-interacting protein 2 (Homo sapiens) (UniProt Q8NFQ8); assay: LULL1 binders on small-molecule microarray, primary screen, cell lysate, human LULL1 lysate, 635/667 nm fluorescence (AID 1092); details: hLULL1 lysate binding, 635 nm fluorescence, higher = more signal;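 also: probe is lysate of COS7 cells overexpressing human LULL1; score merges per-feature 667 nm fluorescence with signal-to-noise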
[16] = E. coli growth modulation, two-sided OD650, primary screen, E. coli filamentation project, strain DRC41, 24 h (AID 1093); details: OD650, 24 h, higher = more signal, called active from +8 up or from −8 down;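 also: MC1000 strain lacking acrAB efflux and sulA so SOS filamentation is blocked; test concentration not given here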
[17] = small-molecule microarray binders of probe aLefty2, primary screen, biochemical, biotinylated probe, 635/667 nm fluorescence (AID 1094); details: higher = more signal;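 also: score merges spot fluorescence near 667 nm with spot signal-to-noise ratio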
[18] = test system: Noggin (protein binding on small-molecule microarray); assay: Noggin binders on small-molecule microarray, primary screen, biochemical, 635/667 nm fluorescence (AID 1095); details: 635 nm fluorescence, higher = more signal;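 also: score merges 667 nm feature fluorescence with signal to noise over triplicate slides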
[19] = target: Neurogenic locus notch homolog protein 3 (Homo sapiens) (UniProt Q9UM47); assay: NOTCH3 binders on small-molecule microarray, primary screen, biochemical, 635/667 nm fluorescence (AID 1096); details: NOTCH3 binding, 635 nm fluorescence, higher = more signal
Neurogenic locus notch homolog protein 3 (Homo sapiens), sequence (Q9UM47 whole entry, looked up): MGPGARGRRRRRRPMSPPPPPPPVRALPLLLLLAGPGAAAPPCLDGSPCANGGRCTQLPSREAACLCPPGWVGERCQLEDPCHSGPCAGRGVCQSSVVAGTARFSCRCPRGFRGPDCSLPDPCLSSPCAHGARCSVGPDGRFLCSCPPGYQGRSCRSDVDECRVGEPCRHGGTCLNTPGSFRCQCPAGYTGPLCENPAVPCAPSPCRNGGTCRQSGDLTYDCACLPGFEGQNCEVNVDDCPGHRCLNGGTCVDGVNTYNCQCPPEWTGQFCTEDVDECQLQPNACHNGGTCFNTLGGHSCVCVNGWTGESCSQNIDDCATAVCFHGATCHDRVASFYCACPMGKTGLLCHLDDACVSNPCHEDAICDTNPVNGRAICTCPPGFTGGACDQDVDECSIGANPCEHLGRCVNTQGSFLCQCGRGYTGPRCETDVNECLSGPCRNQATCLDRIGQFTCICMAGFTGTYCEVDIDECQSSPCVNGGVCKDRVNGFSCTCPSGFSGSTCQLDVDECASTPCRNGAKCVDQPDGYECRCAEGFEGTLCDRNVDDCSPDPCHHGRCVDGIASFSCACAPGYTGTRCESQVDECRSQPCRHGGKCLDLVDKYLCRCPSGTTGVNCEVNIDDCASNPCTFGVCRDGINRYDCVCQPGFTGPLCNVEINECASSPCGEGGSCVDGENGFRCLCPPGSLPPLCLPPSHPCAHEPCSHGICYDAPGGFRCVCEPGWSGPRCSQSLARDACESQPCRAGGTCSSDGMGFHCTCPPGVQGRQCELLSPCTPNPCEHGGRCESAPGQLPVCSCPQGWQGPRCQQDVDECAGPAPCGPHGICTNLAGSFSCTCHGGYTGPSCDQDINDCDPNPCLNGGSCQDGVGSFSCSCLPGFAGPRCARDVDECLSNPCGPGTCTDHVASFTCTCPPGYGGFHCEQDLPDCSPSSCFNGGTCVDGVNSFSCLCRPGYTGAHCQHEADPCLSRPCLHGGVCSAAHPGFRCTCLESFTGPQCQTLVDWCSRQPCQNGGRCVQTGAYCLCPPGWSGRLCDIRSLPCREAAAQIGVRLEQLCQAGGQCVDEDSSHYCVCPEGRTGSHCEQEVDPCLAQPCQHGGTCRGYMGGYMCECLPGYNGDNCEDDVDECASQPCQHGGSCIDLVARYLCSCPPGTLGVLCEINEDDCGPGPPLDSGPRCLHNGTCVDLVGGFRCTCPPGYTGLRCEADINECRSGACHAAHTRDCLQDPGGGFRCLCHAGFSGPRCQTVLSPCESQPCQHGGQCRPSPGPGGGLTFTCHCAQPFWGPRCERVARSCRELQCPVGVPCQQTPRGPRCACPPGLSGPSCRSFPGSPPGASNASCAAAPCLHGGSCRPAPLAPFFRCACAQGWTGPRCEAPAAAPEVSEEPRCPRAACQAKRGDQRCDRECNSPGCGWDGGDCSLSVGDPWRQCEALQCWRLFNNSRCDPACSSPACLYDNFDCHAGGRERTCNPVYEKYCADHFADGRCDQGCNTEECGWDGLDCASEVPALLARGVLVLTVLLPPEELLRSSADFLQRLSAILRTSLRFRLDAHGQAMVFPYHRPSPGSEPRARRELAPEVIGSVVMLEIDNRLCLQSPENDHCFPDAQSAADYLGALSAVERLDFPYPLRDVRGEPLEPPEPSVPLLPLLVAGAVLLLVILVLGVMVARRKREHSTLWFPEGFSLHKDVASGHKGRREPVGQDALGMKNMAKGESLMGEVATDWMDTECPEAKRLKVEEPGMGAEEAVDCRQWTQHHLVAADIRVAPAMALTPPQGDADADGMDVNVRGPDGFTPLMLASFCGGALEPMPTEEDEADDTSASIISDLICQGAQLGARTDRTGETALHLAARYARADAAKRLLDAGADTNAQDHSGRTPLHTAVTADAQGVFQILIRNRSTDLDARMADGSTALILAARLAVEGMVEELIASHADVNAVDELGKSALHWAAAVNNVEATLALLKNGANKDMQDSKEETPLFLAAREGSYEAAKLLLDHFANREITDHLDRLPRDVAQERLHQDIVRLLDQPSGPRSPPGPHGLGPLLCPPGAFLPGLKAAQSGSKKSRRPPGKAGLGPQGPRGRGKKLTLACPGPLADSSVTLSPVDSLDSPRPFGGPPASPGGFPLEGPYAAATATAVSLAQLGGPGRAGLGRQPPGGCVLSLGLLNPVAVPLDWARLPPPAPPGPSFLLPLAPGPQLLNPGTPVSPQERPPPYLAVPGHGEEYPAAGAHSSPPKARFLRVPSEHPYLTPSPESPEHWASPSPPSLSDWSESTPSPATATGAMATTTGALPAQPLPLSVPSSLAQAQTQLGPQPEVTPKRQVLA

[20] = small-molecule microarray binders of probe aEGFR, primary screen, biochemical, biotinylated probe, 635/667 nm fluorescence (AID 1097); details: higher = more signal;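 also: probe is a biotinylated anti-EGFR antibody binding compounds printed on slides; score combines fluorescence near 667 nm and signal to noise of each spot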

Structure (SMILES) | composite z-score [1] | composite z-score [2] | composite z-score [3] | composite z-score [4] | composite z-score [5] | composite z-score [6] | composite z-score [7] | z-score [8] | composite z-score [9] | composite z-score [10] | composite z-score [11] | z-score [12] | z-score [13] | z-score [14] | composite z-score [15] | z-score [16] | composite z-score [17] | composite z-score [18] | composite z-score [19] | composite z-score [20]
COc1c(C)cc(-c2nc(-c3ccccc3)c3c(c2C)CO[Si]3(C(C)C)C(C)C)cc1C | -0.24 | 0.428 | -0.134 | 0.146 | 0.442 | -0.0636 | -0.104 | 0.232 (inactive) | 0.0724 | -0.0994 | 0.114 | 0.687 (inactive) | 0.104 (inactive) | -0.191 (inactive) | 0.254 | -1.59 (inactive) | 0.074 | 0.323 | 0.566 | -0.0068
Cc1ccc(S[C@]2(C(=O)NCCN3CCOCC3)CC(=O)N(C(C)C)[C@@H]2c2ccc(CO)cc2I)cc1 | 1.15 | -0.158 | -0.0805 | -0.11 | -0.521 | 1.69 | 1.35 | -0.977 (inactive) | 0.153 | -0.166 | 1.5 | -2.73 (inactive) | -1.75 (inactive) | -0.616 (inactive) | 2.46 | 3.42 (inactive) | 0.126 | -0.889 | 0.0467 | -0.0234
[N-]=[N+]=Nc1ccccc1C[C@]1(C(N)=O)COC(c2ccc(OCCCO)cc2)=N1 | 1.05 | -0.455 | 0.0247 | 0.149 | 0.278 | 1.81 | 1.34 | 3.48 (inactive) | 0.236 | -0.0618 | -0.0424 | -0.684 (inactive) | -0.846 (inactive) | 0.0643 (inactive) | 2.84 | 0.0474 (inactive) | 0.538 | -0.863 | -0.0154 | 0.516
CCCCN1CC=CC23O[C@@H]4/C=C\CCCOC(=O)C4[C@H]2C(=O)N(CCCCCCO)[C@@H]3C1=O (stereo not given in full) | 0.179 | -0.619 | -0.144 | -0.785 | -0.868 | 2.04 | 1.15 | -1.38 (inactive) | -1.09 | -0.0994 | 0.988 | -0.917 (inactive) | -0.818 (inactive) | -0.771 (inactive) | 3.56 | 1.79 (inactive) | -0.19 | -0.676 | -0.0185 | -0.262
CC1(C)OB(/C=C\CC(OC(=O)c2ccncc2)c2ccccc2)OC1(C)C (stereo not given) | 2.93 | 0.214 | 0.0262 | -1.4 | -1.48 | 0.852 | 0.181 | 1.99 (inactive) | -0.0939 | -0.0296 | -0.477 | -1.7 (inactive) | -1.3 (inactive) | 1.99 (inactive) | 0.962 | 1.04 (inactive) | 1.22 | -1.92 | -1.73 | -0.244
C#CCN(C(=O)OC(C)(C)C)[C@H](CO)c1ccccc1 | -0.402 | 0.289 | -0.113 | 0.0182 | -0.148 | -0.329 | 0.77 | -0.0216 (inactive) | 0.115 | -0.111 | 0.738 | -0.365 (inactive) | -2.99 (inactive) | 0.368 (inactive) | 0.444 | -0.223 (inactive) | -0.235 | 0.582 | 0.524 | -0.198
CCOC(=O)C[C@H]1[C@H](OC(=O)c2ccc(-c3ccccc3)cc2)[C@@H](NC(=O)c2ccc(-c3ccccc3)cc2)c2cc(OCCCO)ccc2N1C(=O)c1ccccc1 | -0.326 | 0.254 | -0.0317 | 0.573 | 0.528 | 0.534 | 0.905 | -0.281 (inactive) | 0.627 | -0.213 | 1.26 | 0.495 (inactive) | 0.785 (inactive) | 1.3 (inactive) | 1.69 | -0.783 (inactive) | -0.275 | 0.253 | 1.07 | -0.183
COC(=O)[C@@]1(Cc2ccccc2)[C@H]2c3cc(C(=O)N(C)C)n(CCF)c3C[C@H]2CN1C(=O)c1ccccc1 | 1.57 | 2.12 | 0.181 | 0.103 | 1.31 | 2.17 | 0.592 | 1.52 (inactive) | 0.974 | -0.0296 | 0.479 | 0.176 (inactive) | 1.18 (inactive) | 0.678 (inactive) | 2.21 | -0.0418 (inactive) | 0.534 | -0.669 | 0.782 | 0.21
COCCOC(=O)N1C(=O)[C@@]2(c3cc(C#CC4=CCCCC4)ccc31)[C@H](c1ccc(O)cc1)N1[C@H](c3ccccc3)[C@H](c3ccccc3)OC(=O)[C@H]1[C@@H]2C(=O)N1CCc2cc(OC)c(OC)cc2C1 | -0.253 | -0.252 | -0.0824 | 0.142 | 0.454 | 0.554 | 1.11 | 0.237 (inactive) | 0.0477 | -0.0296 | 1.15 | 0.793 (inactive) | 0.244 (inactive) | 0.543 (inactive) | 2.56 | 0.0512 (inactive) | 0.0113 | 0.286 | 0.399 | -0.0065
COC(=O)[C@H]1N=C(c2ccc(OCCCO)cc2)O[C@H]1c1ccccc1N=[N+]=[N-] | 1.6 | 0.707 | 0.184 | 0.48 | 1.01 | 0.544 | 1.21 | 4.9 (inactive) | 1.04 | -0.0994 | 1.08 | -0.651 (inactive) | -4.13 (inactive) | -1.09 (inactive) | 2.73 | 0.112 (inactive) | 0.588 | 0.0025 | -0.0392 | 0.131
